TbREL1 inh: TbREL1 inhibition, primary screen; actives 0.49% (n = 89,000); AID 1117264; P86926; TbREL1 RNA ligation, FRET fluorescence; inhibition, % at 9.66 µM;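 active = inhibition above the mean inhibition across all screened compounds plus 3 SD, cut at about 11% in these data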;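 also: 0% = plate median of test wells and 100% = NSC42067 control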
Target sequence (P86926 whole entry, looked up): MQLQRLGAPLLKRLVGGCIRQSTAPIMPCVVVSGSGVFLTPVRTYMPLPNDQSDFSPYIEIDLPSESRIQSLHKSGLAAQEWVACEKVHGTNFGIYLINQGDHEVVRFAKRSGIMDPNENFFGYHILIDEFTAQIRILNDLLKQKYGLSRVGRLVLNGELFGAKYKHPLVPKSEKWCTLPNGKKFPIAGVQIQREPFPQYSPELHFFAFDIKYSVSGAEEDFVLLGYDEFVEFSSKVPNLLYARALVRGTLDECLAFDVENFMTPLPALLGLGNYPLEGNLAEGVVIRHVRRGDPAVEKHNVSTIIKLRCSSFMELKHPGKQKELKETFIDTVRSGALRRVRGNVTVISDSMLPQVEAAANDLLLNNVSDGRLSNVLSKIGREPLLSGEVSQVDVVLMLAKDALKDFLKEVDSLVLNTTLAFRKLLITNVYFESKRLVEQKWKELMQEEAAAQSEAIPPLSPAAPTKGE
TbREL1 conf: TbREL1 inhibition, confirmation; AID 1117282; shares compounds with TbREL1 inh; TbREL1 RNA ligation, FRET fluorescence; actives 37% (n = 390); inhibition, % at 9.66 µM;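 active = mean inhibition across replicates above a set limit taken from the earlier primary screen, cut at about 11% in these data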;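 also: 0% = REL1 with substrate and DMSO and 100% = REL1 plus control inhibitor NSC42067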
Starred values were filed as active, the others as inactive. This is one part of a sample in which hits are shown more often than they occur.

SMILES	TbREL1 inh	others
O=C1NC[C@@H](Cc2ccc(O)cc2)N(CCc2cccc3ccccc23)C1=O	-3
CCN(C(=O)COC(=O)c1cc([N+](=O)[O-])ccc1N1CCCCC1)C1CCS(=O)(=O)C1 (stereo not drawn)	11*	TbREL1 conf=2
COc1cccc(CNC(=O)[C@H]2CCCN2C(=O)C2CCCN2C(=O)c2ccc(OC)c(F)c2)c1 (stereo partly drawn)	6
Cc1cccc(Cn2cc(COC(=O)Nc3ccc(F)cc3)nn2)c1	15*	TbREL1 conf=0
O=C(CN1C(=O)NC(CCc2ccccc2)C1=O)Nc1ccccc1C(F)(F)F (stereo not drawn)	1
Cc1ccc(-c2nnc3n2N=C(c2ccc(-c4ccccc4)cc2)CS3)cc1	27*	TbREL1 conf=3
Cn1cccc1C=NNC(=O)c1cc(-c2ccc(Cl)cc2)n[nH]1	1
C=CCc1cccc(CNc2ccc(Br)cc2)c1O	-3
C(C#CCCCCCCCCC[n+]1ccccc1)#CCCCCCCCCC[n+]1ccccc1	11*	TbREL1 conf=24*
CCCC[C@H]1C2CC(OC(=O)Nc3ccc(Br)cc3)C(C2)[C@H]2CCCCN21 (stereo partly drawn)	5
COc1ccc(C[C@H]2CN3C(=NC[C@@H]3Cc3ccc(O)cc3)N2CCNC(=O)c2ccc(C)c(Br)c2)cc1	9
O=C(c1ccc(-c2ccc([N+](=O)[O-])cc2)o1)N1CCCCCCC1	-2
C#CCOCCOCCOCCNc1nc(N2CCN(C(=O)[C@H](CCCN=C(N)N)n3cc(C(N)[C@@H](C)CC)nn3)CC2)nc(N2CCN(C(=O)[C@H](CCC(=O)O)n3cc([C@@H](N)CCCCN)nn3)CC2)n1 (stereo partly drawn)	2
Nn1c(SCC(=O)Nc2cccc(C(F)(F)F)c2)nncc1=O	5
CCC(C(=O)NCc1ccco1)N(C(=O)CNS(=O)(=O)c1ccc(F)cc1)c1ccccc1F (stereo not drawn)	36*	TbREL1 conf=2
NC(=O)[C@@H]1CC2(CC(c3cccc(NC(=O)CC(c4ccccc4)c4ccccc4)c3)=NO2)CN1C(=O)c1ccc(Cl)cc1 (stereo partly drawn)	0
CN(CCC#N)C(=O)COC(=O)c1c2c(nc3ccccc13)/C(=C/c1ccco1)CC2	21*
O=S(=O)(c1ccccc1)n1c(CN2CCOCC2)nc2ccccc21	1
Cc1ccc(-n2c(SCC(=O)Nc3cccc4ccccc34)nnc2-c2cccs2)cc1	0
CCOC(=O)c1cccc(NC(=O)CN(C)S(=O)(=O)c2ccc(C)c(C)c2)c1	0
O=S(=O)(c1ccc(F)cc1)N1CCC(N2CCCCCC2)CC1	1
CCOc1ccc(CCNC(=O)c2cc3sccc3n2Cc2cccc(C)c2)cc1OCC	4
Cc1ccc(C(=O)NC2CCCCN(C)C2=O)c(C)c1 (stereo not drawn)	3
CCN(CC)c1ccc(C=Nn2c(-c3ccc(F)cc3)n[nH]c2=S)c(O)c1	-6
COc1ccc(C=O)cc1-c1cc(C(C)=O)c2n(c1=O)CCC2	1
SMILES	TbREL1 inh	others
O=C(CSc1nc2ccccc2n1Cc1ccccc1)NN=Cc1c[nH]c2ccccc12	-2
O=C(COc1ccc2ccccc2c1)Nc1cccc2cccnc12	2
Cc1ccc(CN2CCCCC(NC(=O)c3ccc(C)cc3)C2=O)cc1 (stereo not drawn)	1
O=S(=O)(c1ccc(Cl)cc1)N1CCN(c2nc(C(F)(F)F)nc3ccccc23)CC1	0
O=C(NCCN1CCC(Cc2ccccc2)CC1)C1CCCN(S(=O)(=O)c2cccs2)C1 (stereo not drawn)	2
O=C1c2cc([N+](=O)[O-])ccc2-c2ncccc21	1
COc1cc(OC)cc(C(C)c2ccc(-c3ccccc3)cc2)c1 (stereo not drawn)	1
C[C@H]1[C@@H](N)CC[C@@]23CCCN2C(=O)CCC[C@@H]13	1
Cc1cc(=O)[nH]c(SCC(=O)c2ccc(C)c(C)c2)n1	-2
S=C(Nc1cccc(Cl)c1)N(CCCN1CCCC1)Cc1cccn1Cc1ccc(Cl)cc1	11*	TbREL1 conf=1
O=C(OCC#CCSc1nnc(-c2cccc3ncccc23)o1)c1ccc(F)cc1	2
Cc1ccc(OCCN2CCN(C)CC2)c([N+](=O)[O-])c1	12*	TbREL1 conf=6
Cc1ccc(CNc2ccc3nnc(-c4ccccc4)n3n2)cc1	11*
Cc1ccccc1NC(=O)O[C@H]1CC[C@@]23CCCN2C(=O)CCC[C@H]3[C@H]1C	-2
Cc1ccccc1C(=O)NC1CCCCN(Cc2ccc(Cl)cc2)C1=O (stereo not drawn)	1
CC(=O)c1cc(-c2cccc(CO)c2)c(=O)n2c1CCC2	11*	TbREL1 conf=0
CN(C)S(=O)(=O)c1cccc(C(=O)N/N=C\c2ccc(-c3ccccn3)cc2)c1	2
COC(=O)[C@]12C[C@H](CC(=O)NCCCN3CCCC3=O)C(=O)N(Cc3ccc4c(c3)OCO4)C1=C[C@H](C(C)C)O[C@@H]2C1CC1	-3
O=S1(=O)c2c(NCc3ccco3)cccc2Oc2ccccc2CN1Cc1cn(Cc2ccc(Cl)cc2)nn1	8
O=C(Nc1cccc(F)c1)OCCN1CCCC12CCC(c1ccccc1)CC2 (stereo not drawn)	1
CCCC(C(=O)NCc1ccco1)N(CC1CCCO1)C(=O)CNS(=O)(=O)c1ccc(F)cc1 (stereo not drawn)	-2
COC(=O)C1=C(C)N(Cc2ccccc2)C(=O)N[C@H]1c1cccs1	-1
COc1ccc(CN2C(=O)[C@]3(NCCc4c3[nH]c3ccc(OC)cc43)c3cc(Br)ccc32)cc1	1
O=C(CCn1nnc2ccccc21)N1CCN(c2ccccc2F)CC1	1
CC(C)=CC([C@]12C[C@H](CO)N[C@@H]1Nc1ccccc12)S(=O)(=O)c1ccccc1 (stereo partly drawn)	-8
SMILES	TbREL1 inh	others
CCCCNC(=O)C[C@H]1C[C@@]2(C(=O)OC)C(=C[C@H](COCc3ccccc3)O[C@@H]2C)N(CCc2ccc(OC)c(OC)c2)C1=O	-4
CCCCC[C@H](C)N1C[C@H](COCc2ccccc2)Oc2cc(N3CC[C@H](N(C)C)C3)ccc2S1(=O)=O	2
O=C(/C=C/c1cn(-c2ccccc2)nc1-c1cccnc1)NCCN1CCOCC1	2
CCCCN(C)C(=O)C1CCN(S(=O)(=O)c2ccc3[nH]c(=O)oc3c2)CC1	11
C#CCOCCOCCOCCNc1nc(N2CCN(C(=O)[C@H](CCCCN)n3cc(CN)nn3)CC2)nc(N2CCN(C(=O)[C@H](CCC(=O)O)n3cc([C@@H](N)CCCCN)nn3)CC2)n1	6
CC(C)(C)c1ccc(C(=O)Nc2cc(Cl)c(F)cc2C(=O)O)cc1	13*	TbREL1 conf=2
CCCCN1C(Nc2ccccc2)=NC[C@@H]1Cc1ccccc1	2
C[C@@H]1CCCN1c1ccc2c(c1)O[C@H]1CCN(C1)S2(=O)=O	2
COC(=O)c1cccc(-c2ccc(C(c3c(C)[nH][nH]c3=O)c3c(C)[nH][nH]c3=O)o2)c1	15*	TbREL1 conf=9
CC(C)C[C@H](NC(=O)c1ccccc1)C(=O)N1CCC[C@H]1C(=O)NCc1ccccc1	4
O[C@@H](Cc1ccccc1)[C@@H](/C=C/c1ccccc1)N(Cc1ccccc1)Cc1ccccc1	0
C[C@@H]1O[C@@H](Oc2c(-c3cc(O)c(O)c(O)c3)oc3cc(O)cc(O)c3c2=O)[C@H](O)[C@H](O)[C@H]1O	54*	TbREL1 conf=36*
COC(=O)[C@]12C[C@H](CC(=O)NCCCCc3ccccc3)C(=O)N(Cc3cccc4ccccc34)C1=C[C@H](C(C)C)O[C@@H]2C1CC1	-5
Cc1cc(-c2nnc(SCC(=O)Nc3cccc4ccccc34)n2N)n[nH]1	3
NCCC(=O)Nc1ccc(Cl)cc1C(=O)c1ccc[nH]1	2
CCOC(=O)c1oc2cccc(O)c2c1C	1
S=C(NCc1ccco1)NCc1ccco1	17*	TbREL1 conf=2

Screens from PubChem BioAssay.
